Hits are enriched below; roughly 1.2% of the tested compounds scored in any of these assays.
Anesthetic bind = candidate novel general anesthetic via apoferritin binding | 0.074% of 350,000 active | P02791 | Potency, µM (top dose mostly 77.5 µM), actives largely listed as inhibitors | apoferritin/1-aminoanthracene competitive binding, fluorescence; note: nearly all actives have a fitted effect of over 20% in size
Target sequence (P02791 2-175 limits assumed): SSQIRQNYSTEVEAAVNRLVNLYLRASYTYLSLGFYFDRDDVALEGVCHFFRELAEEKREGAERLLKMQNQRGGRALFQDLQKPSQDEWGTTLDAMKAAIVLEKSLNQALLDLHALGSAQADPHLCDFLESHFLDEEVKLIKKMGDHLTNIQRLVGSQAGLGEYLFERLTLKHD
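Horse-spleen apoferritin (10 uM) in 50% saturated 1-aminoanthracene in PBS was incubated 10 min at room temperature with compound. Fluorescence (ex 380, em 535 nm) was normalized to free and bound 1-AMA, with concentration-response fitted by a four-parameter Hill equation.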
BRCA1 expr act = BRCA1 expression activation; MCF7-BRCA1-FFLuc reporter, luminescence, 48 h; response scale: scaled: vehicle 0%, 10 µM genistein 100%; Potency, µM (highest dose often 46.1 µM), usual class: activators; 1.1% of 380,000 active; AID 624202; note: nearly all actives have a fitted effect of over 80% in size
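48 h compound treatment of MCF7-BRCA1-FFLuc cells (phenol-red free MEM, 37 °C), then 15 min with luciferase substrate and luminescence imaging.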
ERG-DNA inh = ERG Ets/DNA interaction inhibition; P11308; fluorescence polarization, His-ERG Ets domain / labelled DNA; Potency, µM (series often up to 76.9 µM), actives largely listed as inhibitors; 0.028% of 370,000 active; AID 624246; active = well fitted inhibition curve with a large enough effect in the polarisation, with a control signal flat; inconclusive = small, poorly fitted or top-dose-only effect, or effect the other way, or a change in a side signal; inactive = no such curve, though single readings can be large or run the other way; the % refers to the polarisation;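 note: polarization taken with two DNA probes labelled with fluorescein and Texas red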
Target sequence (P11308 whole entry, looked up, the tested form may be a part): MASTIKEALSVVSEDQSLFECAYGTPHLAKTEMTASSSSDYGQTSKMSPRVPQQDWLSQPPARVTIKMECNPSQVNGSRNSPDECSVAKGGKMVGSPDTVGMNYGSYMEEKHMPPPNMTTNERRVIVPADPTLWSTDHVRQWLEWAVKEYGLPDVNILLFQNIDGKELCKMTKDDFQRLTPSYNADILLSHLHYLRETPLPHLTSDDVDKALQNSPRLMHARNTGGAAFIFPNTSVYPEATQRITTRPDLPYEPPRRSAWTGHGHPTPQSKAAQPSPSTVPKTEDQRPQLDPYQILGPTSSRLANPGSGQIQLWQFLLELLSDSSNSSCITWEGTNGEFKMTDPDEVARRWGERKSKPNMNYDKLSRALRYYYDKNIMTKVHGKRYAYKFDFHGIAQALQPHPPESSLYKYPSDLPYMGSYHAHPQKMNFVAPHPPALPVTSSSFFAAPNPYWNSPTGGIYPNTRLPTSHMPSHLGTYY
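His-tagged ERG Ets domain (1 uM in the protein solution; 300mM KCl, 50mM Tris-HCl, 1mM EDTA, 1mM DTT, pH 7.5) received compound, then a probe mix of 5 nM fluorescein-DNA and 100nM Texas-615-DNA. Fluorescence polarization was read for both dyes.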
RGS12 GoLoco inh = RGS12 GoLoco-Gai1 interaction inhibition | AID 880 | 0.44% of 230,000 active | Gai1:RGS12 GoLoco peptide FP, rhodamine, 10 min | P63096 | Potency, µM (titrated, usually from 61.6 µM), usual class: inhibitors; active = well fitted inhibition curve with a large enough effect, not every such curve was filed as active; inactive = no such curve, though single readings can be large or run the other way; note: nearly all actives have a fitted effect of over 30% in size
Hits are given with their value; – = inactive; ? = inconclusive; · = no result shown; ! = a repeat was not active; [ ] = dose if it differs, or a comment. Unless noted, calls come from the whole dose curve; as a rule, active = well fitted curve in the direction sought with a large enough effect; inconclusive = small, poorly fitted or top-dose-only effect, or another doubt; inactive = no such curve, though single readings can be large; an effect the other way counts as inactive or inconclusive.

SMILES	Anesthetic bind	BRCA1 expr act	ERG-DNA inh	RGS12 GoLoco inh
N#CCC(=O)N/N=C/c1ccc(OCc2ccccc2)cc1	–	7.94µM	–	–
CC(C)Cc1ccc(/C=C/C(=O)N2CCCCC2)cc1	?	13µM	–	–
COc1cccc(C2=Nn3c(nnc3-c3cc(OC)ccc3OC)SC2)c1	–	·	·	·
CCOc1ccc(Nc2cc(C)c3ccccc3n2)cc1	–	10µM	–	·
Cn1cc(Cl)c(/C(N)=N/OC(=O)c2ccccc2C(F)(F)F)n1	–	11.2µM	–	·
CC1CCC(NC(=O)c2cccn2C)CC1 (stereo not given)	·	?	–	·
N#Cc1cccc(-c2csc(C(O)c3ccc(F)cc3)n2)c1 (stereo not given)	·	7.94µM	·	·
CCCCN(CC)c1nc(C)nc2c1c(C)c(C)n2-c1c(C)cc(C)cc1C	–	·	·	·
CC(C)(C)c1ccc(/C=C/C(=O)N2CCCCC2)cc1	?	7.1µM	–	–
Cc1ccc(-n2ncc3c(NCc4cccnc4)ncnc32)cc1C	–	1µM	–	·
Clc1ccc(-n2ncc3c(NCc4ccccn4)ncnc32)cc1	?	10µM	–	–
Cc1cccc(C)c1-n1ncc(C(=O)Nc2ccc3c(c2)OCCO3)c1C1CCN(C(=O)OC(C)(C)C)CC1	–	·	–	·
C=C(C)CSc1nncn1/N=C/c1ccc(OC)cc1	12.6µM	7.94µM	–	–
O=C(Nc1cccc2ccccc12)c1cnn2c1NC(=C1CC1)C=C2C(F)F	·	–	·	·
O=C(CCS(=O)(=O)Cc1ccccc1)Nc1ncc([N+](=O)[O-])s1	–	8.91µM	–	·
Nc1cccc(C(=O)OCC(=O)c2ccccc2)c1	–	7.9µM	–	–
COc1ccc(-c2nnc(-c3cccs3)o2)cc1OC	–	5µM	–	–
C[n+]1cc(-c2ccccc2)n2c1CCCCC2	–	–	–	4.47µM
Cn1cccc1/C=N/NC(=O)c1ccncc1	–	–	–	–
CCCC(=O)N=C1SC2CS(=O)(=O)CC2N1c1ccc(-c2nc3ccc(C)cc3s2)cc1 (stereo not given)	–	15.8µM	–	·
Cc1ccc(C(=O)O/N=C(\N)c2cccnc2)cc1[N+](=O)[O-]	–	11µM	–	–
CCn1c(C)cc(/C=C2/SC(=O)N(C(C)C(=O)OC)C2=O)c1C (stereo not given)	–	4.5µM	–	–
Cc1cccc(-c2cc3nc(C)cc(C)n3n2)c1	–	1.6µM	–	–
CCOc1cnc(-c2ccc(Cl)cc2)o1	–	–	–	–
CC(C)c1ccc(CNc2ccc3c(c2)ncn3C)cc1	–	–	–	·
SMILES	Anesthetic bind	BRCA1 expr act	ERG-DNA inh	RGS12 GoLoco inh
CN(C)c1ccc(NC(=O)c2ccc3nsnc3c2)cc1	–	?	–	13µM
O=Cc1ccc(OCc2ccc3c(c2)OCO3)cc1	?	2.82µM	–	·
Cc1cn(C2CC3OCC(NC(=O)C(NC(=O)OC(C)(C)C)C(C)OCc4ccccc4)C3O2)c(=O)[nH]c1=O (stereo not given)	–	·	·	·
Cn1cccc1C(=O)OCC(=O)N1CCc2ccccc21	·	10µM	–	·
CC(C)c1ccc(/C=N/NC(=O)c2c(Cl)cnn2C)cc1	–	7.1µM	–	–
O=C(CSc1ccccc1Cl)c1ccco1	25.1µM	–	–	–
Cc1ccc2c(CC(=O)Nc3c(C(=O)Nc4cccc(Cl)c4)oc4ccccc34)coc2c1C	–	·	–	·
CC(C)(C)C(=O)Nc1nnc(SCc2ccc(F)cc2)s1	?	–[1.84 µM]	–	–
CCOc1ccccc1CNC(=O)C1CCN(Cc2cc3ccccc3n2Cc2ccccc2)CC1	–	·	–	·
CCOc1ccc(S(=O)(=O)N2CCN(c3nc(-c4ccccc4)nc4ccccc34)CC2)cc1OCC	·	–	·	·
COc1ccc(C(=O)Cc2cc(OC)c(OC)cc2[N+](=O)[O-])cc1	–	11.2µM	·	–
N[C@@H](C(=O)O)[C@@H](CC(=O)O)c1ccc(Cl)cc1	–	·	·	–
CC(C)COCC(CN(Cc1ccccc1)c1ccccc1)N1CCCC1 (stereo not given)	–	–	–	11.2µM!
CCN(CC)S(=O)(=O)c1ccc2c(c1)c(=O)c(C(=O)NCc1ccccc1Cl)cn2C	–	–	–	·
CC(=O)OCC[n+]1c(C)n(-c2ccccc2)c2ccc(Cl)cc21	–	–	–	8.9µM
CC(NC(=O)c1ccc(N2CCCC2=O)cc1)c1ccccc1 (stereo not given)	–	–	–	–
Clc1ncccc1-c1nnn(-c2ccccc2)n1	–	?	–	–
Cc1cc(/C=C2\NC(=S)N(C)C2=O)ccc1N1CCCC1	–	5µM	–	–
CCn1cc([N+](=O)[O-])c(C(=O)Nc2ccc3c(c2)OCCO3)n1	–	5µM	·	–
CCN1C(=NCc2cccc(Cl)c2)N[C@@H](c2cccc(C(F)(F)F)c2)C(C(=O)OC)=C1C	·	–	·	·
Nc1nnc(-c2cccc([N+](=O)[O-])c2)s1	?	–	–	–
Cn1cccc1C(=O)N/N=C/c1c(Cl)cccc1Cl	–	6.3µM	–	·
Fc1ccccc1CSc1nc2ncc(Br)cc2[nH]1	–	11µM	–	–
Cc1cc(=O)oc2cc(O)c(CN(C)CC(=O)O)cc12	·	·	·	–[14.2 µM]
N/C(=N\OC(=O)Cc1cccs1)c1ccccc1	?	–	–	–
SMILES	Anesthetic bind	BRCA1 expr act	ERG-DNA inh	RGS12 GoLoco inh
Fc1cccc(Cl)c1CSc1nnc(COc2cccc3cccnc23)o1	17.8µM	–	·	–
COc1cccc(C(=O)O/N=C(\N)c2ccncc2)c1	–	10µM	–	–
C=C(/C=C/c1ccc(N(C)C)cc1)c1nc2ccccc2s1	·	–	·	·
CC(=O)c1cccc(NC(=O)c2cnn3ccccc23)c1	–	3.5µM	–	–
Cc1ccc(-c2nnc(-c3ccc(Br)cc3)o2)o1	–	3.2µM	–	–
O=C(COc1ccccc1C(=O)Nc1ccccc1)Nc1ccc(Br)cc1	·	–	·	·
Cc1nn2c(C)c(C(=O)NC(C)c3ccccc3)cnc2c1-c1ccc(F)cc1 (stereo not given)	–	·	–	·
CCOc1ccc(CNc2nc3ccccc3n2C)cc1	–	?	–	·
Cc1cc(CNC(=O)c2cc(COc3ccc(F)c(F)c3)on2)nn1C	?	8.91µM	–	·
CCc1ccc2nc(N3CCN(C(=O)C(C)(C)C)CC3)sc2c1	–	12.6µM	–	·
Cc1ccc(NC(=O)/C=C/c2ccc([N+](=O)[O-])s2)c(C)c1	–	–	–	–
COc1ccc(-c2csc(NC(=O)c3ccccc3F)c2C(=O)O)cc1	–	6.31µM	–	·
O=C(N/N=C/c1ccc(-n2ccnc2)cc1)c1cccs1	–	11.2µM	–	·
O=C(COc1ccccc1Cl)Nc1nc2c(s1)CCCC2	–	·	–	·
CCC(=O)N(Cc1ccco1)c1nc(-c2ccc(OC)cc2)cs1	–	–	–	–
CC(C)=CCC/C(C)=C/COc1c2ccoc2cc2oc(=O)ccc12	·	–	·	·
N#Cc1ccccc1CSc1nc2ncc(Br)cc2[nH]1	–	–	–	–
O=P1(O)OP(=O)(O)OP(=O)(O)O1.[Al]	–	·	·	·
CC(=O)/C=C/c1ccccc1O	–	–	–	–
COc1cc2c(c(OC)c1OC)-c1c(cc3c(c1OC)OCO3)CC(C)C(C)(O)C2OC(=O)c1ccccc1 (stereo not given)	–	·	·	·
COc1ccc(-c2nc3ccccc3o2)cc1NC(=O)COc1ccc(C)cc1	·	–	·	·
O=C(Nc1ccncc1)c1sc2ccccc2c1Cl	–	–	–	–
O=C(Nc1nccs1)c1ccc2c(c1)OCO2	–	8.9µM	–	·
c1csc(-c2ccc3ccccc3n2)c1	?	7.08µM	–	–
N/C(=N\OC(=O)c1ccc([N+](=O)[O-])cc1)c1cccnc1	–	?	–	·
Nc1nc(-c2cccs2)cs1	?	–	·	–[14.2 µM]

High-throughput results (PubChem)
